PubChem BioAssay (NCI)
The panel holds about 83,000 compounds, 20% with a hit somewhere; the sample as a whole holds those more often.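 The endpoint reported here, percent growth, reads 100 for growth as untreated, 0 for no net growth and -100 for all cells dead.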 Values without a mark were called inactive. Activity calls are given as the source filed them. The calls were made as follows: active = growth percent below 10; inactive = the rest.

What follows are molecules tested on HL-60(TB) leukemia (assay: NCI-60 one-dose screen, 48 h (100 = growth as untreated, 0 = no growth, -100 = all killed)). Details: 10 µM unless noted.
Cc1c2cnccc2c(C)c2c1c1cc(C(=O)O)ccc1n2C was tested, and the growth was 5.27% (active). In the case of OCCNc1nc(NCCO)nc(Nc2ccc(C3=NN(c4cc(Cl)cc(Cl)c4)C(c4ccc(Cl)cc4)C3)cc2)n1 (stereo not given), the growth is reported as 13.7%. For Cc1ccc(S(=O)(=O)Nc2ccc(-c3cc(-c4cccc(F)c4)c(C#N)c(=O)[nH]3)cc2)cc1, the growth was 87%. For S=c1sc2c(Cl)nc(-c3cccnc3)nc2n1-c1ccccc1, the growth was -52.5% (active). In the case of O=C(CCCSc1nc(-c2ccccc2)cc(-c2ccccc2)n1)NO, the growth is reported as -26.2% (active). O=C(Cc1ccc(/C=C/C(=O)c2ncc[nH]2)cc1)Nc1ccc(Cl)cc1 was tested, and the growth was -14.5% (active). Work on C/C(=C(/c1ccc(Cl)cc1)c1ccc(OCCN2CCCC2)cc1)c1ccccc1 yielded a growth of 70.4%. Work on CSc1nc(N)c2c(n1)N(C)C=NS2(=O)=O yielded a growth of 124%. Molecule Cc1cc(C)c2c(=O)[nH]c(SCC(=O)Nc3cccc(S(=O)(=O)N(C)C)c3)nc2n1 has a growth of 97.2%. With CCC1(/C=N/NC(N)=S)NC(=O)NC1=O (stereo not given) the growth was 111%. With O=C1Nc2cc(Cl)ccc2/C1=C\c1c(-c2ccc(F)cc2)nc2ccccn12 the growth was -46% (active). N#CC1=C(N)Oc2c(sc3c(Br)cccc23)C1c1ccccn1 (stereo not given) was tested, and the growth was 7.5% (active). O=c1c2sc3ncc(Br)cc3c2ncn1-c1cccc(Cl)c1 was tested, and the growth was 84.5%. O=C1c2c(c3c4cc(F)ccc4oc3c3[nH]c4ccccc4c23)C(=O)N1O gave a growth of 41.8%. Cn1cc(-c2ccc3cc(-c4ccc(CC(=O)Nc5cc(C(C)(C)C)nn5C)cc4)cnc3c2)cn1 gave a growth of 25.2%. Work on COc1ccc(/C=C2\SC(=O)N(Cc3cc(=O)oc4ccc(OC)cc34)C2=O)cc1 yielded a growth of 90.9%. For CCOC(=O)c1ccc(N(C=O)CCC(=O)CCl)cc1, the growth was -28.6% (active). Work on CS(=O)(=O)Nc1cncc(-c2ccc3ncnc(Nc4cncc(Cl)c4)c3c2)c1 yielded a growth of 71.5%. In the case of CC(=O)N1N=C(c2ccc(Nc3nc(Nc4ccc(F)cc4)nc(Nc4ccc(F)cc4)n3)cc2)CC1c1ccc(N(C)C)cc1 (stereo not given), the growth is reported as 10% (active). In the case of CO[C@@H](C)Cn1c(=O)n(C)c2cnc3ccc(-c4cncc(C(C)(C)O)c4)cc3c21, the growth is reported as 8.97% (active). In the case of COc1ccc(-c2cc(=O)n(-c3nc4ccccc4[nH]3)[nH]2)cc1OC, the growth is reported as 35.4%. With COc1ccc(N=C2C(=Nc3ccc(OC)cc3)N(c3ccc(N(C)C)cc3)C(=S)N2c2ccc(OC)cc2)cc1 the growth was 24.6%. OCCNc1nc(NCCO)nc(Nc2ccc(C3=NN(c4cc(Cl)cc(Cl)c4)C(c4ccccc4)C3)cc2)n1 (stereo not given) was tested, and the growth was 61.7%. Molecule CO[C@H]1C[C@@H]2CC[C@@H](C)[C@@](O)(O2)C(=O)C(=O)N2CCCC[C@H]2C(=O)O[C@H]([C@H](C)C[C@@H]2CC[C@@H](O)[C@H](OC)C2)CC(=O)[C@H](C)C=C(C)[C@@H](O)[C@@H](OC)C(=O)[C@H](C)C[C@H](C)/C=C/C=C/C=C1C has a growth of 83%. In the case of Clc1ccc(-c2noc(/C=C\c3ccccc3)n2)cc1, the growth is reported as 94%. Work on c1ccc(-c2nnc(Nc3nnc(-c4ccccc4)s3)s2)cc1 yielded a growth of 103%. Cc1ccc2c(n1)C(=O)C(Cl)=C(Nc1ccc(N3CCN(C)CC3)cc1)C2=O was tested, and the growth was -46.7% (active). For N#CC1=C(N)Oc2c(ccc3ccccc23)C1c1cccs1 (stereo not given), the growth was -29.6% (active). Work on NNC(=O)CNC(=O)Nc1n[nH]c(=S)s1 yielded a growth of 107%. In the case of Nc1ccc(C2=NNC(=O)Cc3cc4c(cc32)OCCO4)cc1Cl, the growth is reported as 7.27% (active). With NS(=O)(=O)c1ccc(NC(=O)/C(=C\c2ccc(Cl)cc2Cl)NC(=O)c2ccccc2)cc1 the growth was 84.8%. Work on Cc1ccc(/C=C(\C#N)n2nc3cccc(F)c3n2)cc1 yielded a growth of 86.6%. In the case of Cc1ccc(/C=C/C(=O)Nc2ncc(Cc3ccc(F)cc3)s2)o1, the growth is reported as 2.75% (active). Molecule Cc1ccc(Nc2cccc3ccccc23)cc1 has a growth of 96.2%. N#CCC1=NC(c2cccs2)=Nc2ccccc2S1 was tested, and the growth was 90.9%. Molecule CN(C)c1ccc(-n2nc3ccccc3n2)cc1 has a growth of 90.5%. Molecule CCCCCCCCn1ccc2cc(NC(=O)CN=[N+]=[N-])ccc21 has a growth of 102%. In the case of CCOC(=N)CC(=O)Nc1cccc(C)c1Cl, the growth is reported as 111%. For CCCCC#Cc1c(I)n(C2OC(CO[Si](C)(C)C(C)(C)C)C3OC(C)(C)OC32)c(=O)n(C(=O)c2ccccc2)c1=O (stereo not given), the growth was 20.4%. In the case of C[C@@H](Oc1cc(-n2cnc3ccc(CN4CCN(C)CC4)cc32)sc1C(N)=O)c1ccccc1C(F)(F)F, the growth is reported as -19.4% (active).
